Nine molecules from PubChem BioAssay (Tox21) can be followed below.

SMILES strings stand for the structures. Values without a mark were called inactive. Records with an inconclusive call do not appear. Active and inactive are the calls of the source. Unless noted, calls come from the whole dose curve; as a rule, active = well fitted curve in the direction sought with a large enough effect in the repeat runs; inconclusive = weak or mixed curves; inactive = no such curve, though single readings can be large; an effect the other way counts as inactive or inconclusive.

Assay [1] can be described thus: qHTS assay to identify small molecule agonists of the hypoxia (HIF-1) signaling pathway - cell viability counter screen (AID 1224844; calls by dose curve; note: nearly all actives have a fitted effect of over 50% in size; note: potency is the fitted concentration of half-maximal effect). Put shortly:
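Same wells as the HIF-1 reporter screen; ME-180 cells carrying HRE-bla, 17 hr treatment at 37C; CellTiter-Glo luminescence read after 30 min at room temperature.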

Assay [2] is described as follows: qHTS assay to identify small molecule agonists of H2AX (AID 1224845; active = well fitted activation curve with a large enough effect in the signal ratio in the repeat runs, not every such curve was filed as active; the % refers to the signal ratio). Put shortly: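 Wild-type CHO-K1 cells, plated overnight, exposed 3hr at 37C to 15 concentrations (0.76% DMSO final). Lysed, then HTRF anti-pH2AX (S139) cryptate and anti-H2AX-d2 antibodies, 24 hr room temperature; 665/620 nm emission read.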
(In general: qHTS replaces the single test concentration by a dilution series.)

Assay [3] can be described thus: qHTS assay to identify small molecule antagonists of the estrogen related receptor (ERR) signaling pathway from Tox21 library (AID 1224848). Note: nearly all actives have a fitted effect of over 50% in size. Note: potency is the fitted concentration of half-maximal effect. Put shortly: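 Compounds dissolved in DMSO are pin-transferred onto ERR reporter cells (2,000 per well) that have settled for 6 h at 37 C. Plates then incubate 18 h at 37 C before ONE-Glo luciferase reagent and a luminescence read 30 min later.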

A short description of assay [4]: qHTS assay to identify small molecule agonists of the estrogen related receptor (ERR) signaling pathway from Tox21 library (AID 1224849; calls by dose curve; note: nearly all actives have a fitted effect of over 15% in size). Conditions: ERR reporter cell line, ONE-Glo luciferase, 18 h; at 92.4 µM (top of the series) unless noted. Put shortly:
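Reporter cells (ERR, NTP source) treated with Tox21 10K compounds 18 h, 37 C. Readout: ONE-Glo luminescence, 30 min RT.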

The nature of assay [5]: qHTS RealTime-Glo MT Cell Viability Assay in HepG2 cells - 24 hour (AID 1224867). Note: nearly all actives have a fitted effect of over 50% in size. Put shortly: (§1)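 qHTS, HepG2, 600 cells/well, RealTime-Glo (NanoLuc + prosubstrate) added with cells; 5 h preincubation; DMSO compound addition; 37 C; luminescence at 0/8/16/24/32/40 h.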
Assay [6] can be described thus: qHTS RealTime-Glo MT Cell Viability Assay in HEK293 cells - 32 hour (AID 1224868). Note: top concentration of the series differs between compounds; nearly all actives have a fitted effect of over 50% in size. Put shortly: (§2)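 Assay medium contained NanoLuc luciferase plus cell-permeant prosubstrate, added with HEK293 cells at 600 cells/well. After 5 h at 37 C/5% CO2 compounds were added; plates stayed at 37 C for 40 h with serial luminescence reads.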
Assay [7] is described as follows: A CellTox Green Cytotoxicity Assay to monitor cytotoxicity in HEK293 cells - 0 hour (AID 1224869). Note: nearly all actives have a fitted effect of over 50% in size. Note: potency is the fitted concentration of half-maximal effect. Put shortly:
(§3)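 Homogeneous no-lysis format: HEK293 cell suspension mixed with CellTox Green reagent, seeded, incubated 5 h at 37 C/5% CO2, then dosed by pintool with compound in DMSO.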

Assay [8] can be described thus: qHTS RealTime-Glo MT Cell Viability Assay in HepG2 cells - 40 hour (AID 1224870). Note: nearly all actives have a fitted effect of over 50% in size. Put shortly:
(§4)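 HepG2 cells (600/well) mixed with RealTime-Glo MT reagent, settled 5 h at 37 C/5% CO2 before compound addition. Nonlytic NanoLuc luminescence from viable-cell prosubstrate reduction read repeatedly during 40 h treatment at 37 C.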

The nature of assay [9]: A CellTox Green Cytotoxicity Assay to monitor cytotoxicity in HEK293 cells - 40 hour (AID 1224871). Note: nearly all actives have a fitted effect of over 45% in size. Note: potency is the fitted concentration of half-maximal effect. Put shortly: as §3
Assay [10] in a line: qHTS RealTime-Glo MT Cell Viability Assay in HepG2 cells - 8 hour (AID 1224873). Note: nearly all actives have a fitted effect of over 55% in size. Put shortly:
as §4

Assay [11] is described as follows: qHTS RealTime-Glo MT Cell Viability Assay in HEK293 cells - 40 hour (AID 1224874). Note: nearly all actives have a fitted effect of over 50% in size. Conditions: RealTime-Glo luminescence; max response: active compounds read low. Put shortly: (§5)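 Measured as luminescence from the same continuously cultured HEK293 wells at successive time points (0, 8, 16, 24, 32, 40 h) after compound addition. Reagent present from seeding; dosing at 5 h; incubation 37 C.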

The nature of assay [12]: A CellTox Green Cytotoxicity Assay to monitor cytotoxicity in HEK293 cells - 24 hour (AID 1224875). Note: nearly all actives have a fitted effect of over 45% in size. Note: potency is the fitted concentration of half-maximal effect. Put shortly: as §3
Assay [13] is described as follows: A CellTox Green Cytotoxicity Assay to monitor cytotoxicity in HepG2 cells - 16 hour (AID 1224876). Note: nearly all actives have a fitted effect of over 45% in size. Note: potency is the fitted concentration of half-maximal effect. Put shortly:
(§6)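 Fluorescent DNA-binding dye, 600 HepG2 cells/well, 5 h preincubation then compound in DMSO; same plates read at 0–40 h, 37 C.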

Assay [14] in a line: qHTS RealTime-Glo MT Cell Viability Assay in HepG2 cells - 32 hour (AID 1224877). Note: nearly all actives have a fitted effect of over 55% in size. Put shortly: as §1
Assay [15] in a line: A CellTox Green Cytotoxicity Assay to monitor cytotoxicity in HepG2 cells - 24 hour (AID 1224878). Note: nearly all actives have a fitted effect of over 45% in size. Note: potency is the fitted concentration of half-maximal effect. Put shortly: as §6
Assay [16] is described as follows: A CellTox Green Cytotoxicity Assay to monitor cytotoxicity in HepG2 cells - 40 hour (AID 1224879). Note: nearly all actives have a fitted effect of over 40% in size. Note: potency is the fitted concentration of half-maximal effect. Put shortly:
as §6

Assay [17] can be described thus: qHTS RealTime-Glo MT Cell Viability Assay in HEK293 cells - 0 hour (AID 1224880). Note: nearly all actives have a fitted effect of over 45% in size. Note: potency is the fitted concentration of half-maximal effect. Put shortly:
as §5

The nature of assay [18]: qHTS assay to identify small molecule agonists of H2AX - cell viability counter screen (AID 1224847; calls by dose curve; note: top concentration of the series differs between compounds; nearly all actives have a fitted effect of over 30% in size). Put shortly: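 Cells plated first: CHO-K1, 1000 per well in 10% FBS medium, incubated overnight at 37C. Then 15-point compound titration added (final DMSO 0.76%) for 3 hr. Finally CellTiter-Glo added and luminescence read.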
Assay [19] is described as follows: qHTS RealTime-Glo MT Cell Viability Assay in HEK293 cells - 16 hour (AID 1224872). Put shortly: as §2
% is set by controls: 0 for no effect and ±100 for the full control effect.

With `CCN(CC)CCNC(=O)c1cc(Br)c(N)cc1OC`, the Potency result in [1], in assay [2], in assay [3], in assay [5], in [6] and in assay [7] was “inactive” each time. Further, the Potency entry in [8], in assay [9], in assay [10], in assay [12], in assay [13] and in assay [14] was “inactive” throughout. The Potency entry in assay [15], in assay [16] and in assay [17] was “inactive” each time. Besides, in assay [4], the activity change, positive = activation is 3.9% [at 42.5 µM]. Besides, the max response in [11] was 10.1%.

As to `O[C@@H](COc1cccc2ncccc12)CN1CCN(C2c3ccccc3[C@@H]3[C@H](c4ccccc42)C3(F)F)CC1` (stereo partly drawn), the Potency entry in [1], in [2], in [18], in [7], in assay [8] and in [9] was “inactive” throughout. Moreover, the Potency result in assay [12], in assay [13], in assay [15], in assay [16] and in [17] was “inactive” each time.

For the molecule `CCCCCCCCCCCCCCOS(=O)(=O)O`, the Potency in assay [1] was 54.9 µM (active); in [9] it was 43.6 µM (active); in assay [12], 43.6 µM (active); in assay [13], 34.7 µM (active); in [15] it was 34.7 µM (active); in assay [16] it was 34.7 µM (active). The Potency result in [2], in assay [18], in assay [5], in assay [6], in [7] and in assay [8] was “inactive” in each case. Further, the Potency result in [19], in assay [10], in [14] and in assay [17] was “inactive” each time. For the same molecule, the activity change, positive = activation in [4] was -17.5%. In assay [11], the max response was -13.8%.

On to `O=C(Nc1ccc(S(=O)(=O)N2CCOCC2)cc1)c1cc(Cl)ccc1NS(=O)(=O)c1ccc(Cl)s1`, for which the Potency result in assay [1], in assay [2], in assay [18], in assay [3], in [6] and in assay [8] was “inactive” throughout. Also, the activity change, positive = activation in assay [4] was -2.07% [at 42.5 µM]. Besides, the Potency in assay [7] was 19 µM (active); in assay [9], 21.3 µM (active); in assay [13] it was 26.8 µM (active); in assay [17], 10.7 µM (active). Further, in assay [11], the max response is -14.7%.

Take `CCCCCCCCCCCCCCCCCCOS(=O)(=O)O`: in [1], the Potency is 38.9 µM (active). Moreover, the Potency entry in assay [2], in assay [7], in assay [8], in assay [19], in assay [10] and in assay [14] was “inactive” each time. For the same molecule, in assay [17], the Potency entry is “inactive”. Further, in assay [4], the activity change, positive = activation was -38.9%.

For `CN(C)c1ccc(C(c2ccccc2)c2ccc(N(C)C)cc2)cc1`, the Potency entry in assay [1], in [2], in [5], in assay [7], in assay [8] and in assay [13] was “inactive” in each case. In addition, the Potency result in [14], in [15], in assay [16] and in assay [17] was “inactive” in each case. The Potency in assay [3] is 34.4 µM (active). Also, the activity change, positive = activation in assay [4] was -34.5%.

`NCC(=O)CCC(=O)O`: the Potency entry in assay [1], in assay [2], in assay [18], in assay [5], in assay [6] and in assay [7] was “inactive” each time. The Potency entry in assay [8], in assay [9], in assay [19], in assay [10], in [12] and in [13] was “inactive” each time. The Potency result in assay [14], in [15], in [16] and in [17] was “inactive” in each case. In addition, in assay [11], the max response is 7.89%.

`CN1CCN(C(c2ccccc2)c2ccccc2)CC1`: the Potency result in [1], in [2], in assay [18], in assay [5], in assay [6] and in [7] was “inactive” throughout. For the same molecule, the Potency result in [8], in assay [9], in [19], in assay [10], in assay [13] and in assay [14] was “inactive” throughout. Besides, the Potency result in assay [15], in assay [16] and in assay [17] was “inactive” each time. Moreover, in [11], the max response was -1.32%.

On to `CCCCCCc1ccc(-c2ccc(C#N)cc2)cc1`, for which the Potency result in assay [1], in [2], in [3], in assay [5], in [6] and in assay [7] was “inactive” throughout. For the same molecule, the Potency entry in assay [8], in [9], in [19], in [10], in assay [14] and in assay [15] was “inactive” each time. Further, the Potency result in assay [16] and in assay [17] was “inactive” each time. Besides, the activity change, positive = activation in assay [4] is 1.68%. For the same molecule, the max response in [11] was -15.1%.
